From PubChem BioAssay (EPA / NIEHS) come the findings set out here.

Records with an inconclusive call do not appear. The source made the active and inactive calls. The calls were made as follows: active = hit-call score of the fitted dose curve at least 0.9, where 1 is the maximum; inconclusive = response in the unintended direction; inactive = score below 0.9.

In experiment [1] the target is rat Gamma-Aminobutyric Acid Type A Receptor, Non-Selective (GABAR-NonSelective), Gabra1 (gene 29705) (UniProt P62813). As to the kind of experiment: NVS_LGIC_rGABAR_NonSelective: NovaScreen (NVS) Ligand-Gated Ion Channel Assay for rat Gamma-Aminobutyric Acid Type A Receptor, Non-Selective (GABAR-NonSelective) (AID 2283326). In short, it runs like this: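 Compounds were first screened in duplicate at 25 uM, with actives run as singleton concentration series (max 50 uM). Binding of a radioligand to rat whole-brain GABA-A preparation was measured by filtration and scintillation counting after 1 h, DMSO baseline.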

In experiment [2] the target is rat Glutamate, NMDA Agonist Site (GluNMDA), Grin1 (gene 24408) (UniProt P35439). As to the kind of experiment: NVS_LGIC_rGluNMDA_Agonist: NovaScreen (NVS) Ligand-Gated Ion Channel Assay for rat Glutamate, NMDA Agonist Site (GluNMDA) (AID 2283327). How it is done:
NVS_LGIC_rGluNMDA_Agonist is a biochemical, single-readout assay that uses extracted gene-proteins from Rat forebrain membranes in a tissue-based cell-free assay. Measurements were taken 1 hour after chemical dosing in a 48-well plate.NVS_LGIC_rGluNMDA_Agonist is one of one assay component(s) measured or calculated from the NVS_LGIC_rGluNMDA_Agonist assay. It is designed to make measurements of radioligand binding, a form of binding reporter, as detected with scintillation counting signals by Filter-based radiodetection technology.Data from the assay component NVS_LGIC_rGluNMDA_Agonist was analyzed into 1 assay endpoint. This assay endpoint, NVS_LGIC_rGluNMDA_Agonist, was analyzed in the positive analysis fitting direction relative to DMSO as the negative control and baseline of activity. Using a type of binding reporter, gain-of-signal activity can be used to understand changes in the binding as they relate to the gene Grin1. Furthermore, this assay endpoint can be referred to as a primary readout, because the performed assay has only produced 1 assay endpoint. To generalize the intended target to other relatable targets, this assay endpoint is annotated to the ion channel intended target family, where the subfamily is ligand-gated ion channel. […]

Experiment [3] deals with NCBI gene 100848466. As to the kind of experiment: NVS_NR_bPR: NovaScreen (NVS) Nuclear Receptor Binding Assay for bovine Progextron Receptor (PR) (AID 2283343).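 Also: actives lower bound radioligand signal below DMSO meaning displacement of the label.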 In short, it runs like this: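 Steps: bovine uterine membranes were dosed with chemical alongside radioligand, incubated 18 hours, then radiodetected by scintillation counting. Initial testing used 25 uM in duplicate; confirmed actives were rerun as concentration series.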

Experiment [4] deals with human Constitutive Androstane Receptor (CAR), NR1I3 (gene 9970) (UniProt Q14994). The experiment can be described thus: NVS_NR_hCAR_Antagonist: NovaScreen (NVS) Nuclear Receptor Binding Assay for human Constitutive Androstane Receptor Antagonism (CAR) (AID 2283344). The procedure, abridged:
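Single 25 uM duplicate primary screen, with concentration-series follow-up on actives. Cell-free binding format run in antagonist mode, TR-FRET signal taken 1 h post-dose; activity is signal loss relative to DMSO.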

For experiment [5] the target is unchanged. The experiment can be described thus: NVS_NR_hCAR_Agonist: NovaScreen (NVS) Nuclear Receptor Binding Assay for human Constitutive Androstane Receptor Agonism (CAR) (AID 2283328). The procedure, abridged: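 Actives from a 25 uM duplicate screen were retested in singleton concentration series to 50 uM max. Biochemical TR-FRET assay on extracted CAR protein measured 1 h post-dose, with signal increase over DMSO control.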

Sequence of human Constitutive Androstane Receptor (CAR), NR1I3 (gene 9970) (Q14994 whole entry, looked up): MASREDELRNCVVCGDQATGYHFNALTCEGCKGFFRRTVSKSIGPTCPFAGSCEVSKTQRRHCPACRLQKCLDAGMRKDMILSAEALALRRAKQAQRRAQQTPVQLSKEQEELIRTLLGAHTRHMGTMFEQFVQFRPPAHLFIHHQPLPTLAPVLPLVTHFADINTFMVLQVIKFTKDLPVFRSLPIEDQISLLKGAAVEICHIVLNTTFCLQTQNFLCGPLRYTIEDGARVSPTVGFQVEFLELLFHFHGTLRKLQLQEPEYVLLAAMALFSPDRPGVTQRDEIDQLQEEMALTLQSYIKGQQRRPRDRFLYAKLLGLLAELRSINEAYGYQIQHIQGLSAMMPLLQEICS
Sequence of rat Gamma-Aminobutyric Acid Type A Receptor, Non-Selective (GABAR-NonSelective), Gabra1 (gene 29705) (P62813 whole entry, looked up): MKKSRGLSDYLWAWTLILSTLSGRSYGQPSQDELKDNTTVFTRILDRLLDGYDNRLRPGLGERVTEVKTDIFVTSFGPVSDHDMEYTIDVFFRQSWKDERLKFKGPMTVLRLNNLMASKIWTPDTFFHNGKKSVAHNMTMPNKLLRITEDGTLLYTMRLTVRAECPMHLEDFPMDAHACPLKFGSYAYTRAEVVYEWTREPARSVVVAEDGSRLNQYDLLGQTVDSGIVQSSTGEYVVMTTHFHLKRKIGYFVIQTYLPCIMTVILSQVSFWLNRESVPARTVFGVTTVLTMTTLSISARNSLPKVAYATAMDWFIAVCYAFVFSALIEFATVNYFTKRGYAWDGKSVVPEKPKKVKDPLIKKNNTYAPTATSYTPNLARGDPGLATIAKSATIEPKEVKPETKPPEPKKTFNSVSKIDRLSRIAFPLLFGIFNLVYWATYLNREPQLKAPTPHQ

Take `Oc1cc(Cl)c(Cl)cc1Cl`: in experiment [1], the compound was called inactive.
The AC50 is the concentration giving half of the maximal activity seen. Take `CCCCCCCCCCCCc1cccc(S(=O)(=O)O)c1`: in experiment [2], the compound was called inactive. Moreover, the AC50 is 19.5 µM (active) in experiment [3] and 17.9 µM (active) in experiment [4].
Regarding `O=C(N[C@H]1CN2CCC1CC2)c1ccc2c(c1)OCCO2`, the compound was called inactive in experiment [5].
As to `Clc1cccc(Cl)c1`, in experiment [4], the result was inactive.
For `CC(C)O.CC(C)O.OCCN(CCO)CCO.OCCN(CCO)CCO.[Ti]`, the AC50 in experiment [4] is 25 µM (active).
